Source: PubChem BioAssay (several laboratories)
Most compounds without a hit are left out; they make up all but 7.2% or so of the library.
ALR H2O2 inh – inhibitors of human ALR sulfhydryl oxidase, primary screen, biochemical, H2O2 detection, HRP-luminol luminescence, single point | FAD-linked sulfhydryl oxidase ALR (Homo sapiens), P55789 | purified ALR, DTT oxidation | inhibition, % (no concentration beside the values) | 290,000 compounds, 3.8% hits | AID 485317, 2010;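 active = mean replicate inhibition above about 79%, with every replicate also reaching it, limit read from the data; inconclusive = only one of the two criteria met; inactive = mean below limit and not every replicate reaching it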
A1 inh – caspase 3/7 activation in MEF A1-2A-BIM cells, primary screen, A1 inhibitor project, cell-based, luminescence, HTS; caspase activation, % (test concentration not listed); 330,000 compounds, 0.066% hits; AID 2462, 2010; Caspase-Glo 3/7 luminescence, 3 h; percent of clofoctol response, vehicle zero;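 active = over half of replicate activation scores above 10%, or exactly half above 10 with the replicate mean above 10; inconclusive = replicate mean below 10 yet half the replicates above 10; inactive = over half of replicates below 10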
AHR activator – AHR activators, primary screen, cell-based, luminescence, luciferase reporter, human; Aryl hydrocarbon receptor (Homo sapiens), P35869; AHR-responsive luciferase reporter cells; activation, % at 5 µM; 320,000 compounds, 2.5% hits; in the data active = activation above about 47%;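 also: 0% = vehicle wells and 100% = reference agonist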
VLA-4 inh – inhibition in human VLA-4 binding assay, primary screen, VLA-4 allosteric modulator project, MLPCN library, flow cytometry, VLA-4 expressing cells; Integrin alpha-4 (Homo sapiens), P13612; ligand binding flow cytometry; inhibition, % (about 7 µM as worked out from the volumes in the protocol); 330,000 compounds, 0.2% hits; AID 2557, 2010; in the data active = inhibition above about 50%
Efflux pump inh – inhibitors of Candida efflux pumps in yeast, primary screen, S. cerevisiae, Nile Red, multiplex | S. cerevisiae Candida pump triplex | inhibition, % at 10 µM | 330,000 compounds, 0.44% hits | AID 485275, 2010;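 active = plate passing quality check with inhibition over a set limit, or well fluorescence over plate mean plus 4 SD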;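 also: Nile Red retained in pooled yeast measured as flow cytometry median fluorescence; 0% = buffer negative control and 100% = Enniatin B positive control; higher means more Nile Red kept so more efflux inhibition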
Mot1-301 SUMO – yeast Mot1-301 growth rescue at high temperature, primary screen, SUMOylation pathway inhibitor project, S. cerevisiae, ATP luminescence, 38.5C; S. cerevisiae Mot1-301 growth rescue; percent above DMSO median, 100 means doubled; growth rescue, % at 18.8 µM; 320,000 compounds, 1% hits;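 active = every valid replicate shows activation above 250% relative to neutral control wells; inactive = the rest, any valid replicate at or below 250%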;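 also: OY570 slx delta 5 strain wells were the positive control but not used for scaling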
Starred values were filed as active, the others as inactive; ? = inconclusive; / = no result shown.

SMILES	ALR H2O2 inh	A1 inh	AHR activator	VLA-4 inh	Efflux pump inh	Mot1-301 SUMO
COc1cc(OC)c(OC)cc1/C=N/NC(=S)NCCN1CCOCC1	6.1	-0.7	4.0	15.6	-0.1	-2.6
Cc1ccc(S(=O)(=O)N2CCN(C(=O)CCc3c[nH]c4ccccc34)CC2)c(C)c1	-18.6	-1.3	17.2	0.9	0.1	19.0
CCN(CCCNC(=O)C1CCN(S(=O)(=O)c2cnc[nH]2)CC1)c1cccc(C)c1	98.8*	0.6	5.5	-2.8	0.1	/
Cc1ccc(CNC(=O)C(=O)NCC2CCCN2S(=O)(=O)c2cccs2)cc1 (centres undefined)	-28.0	0.8	-0.6	29.7	0.0	0.0
COc1ccc(C(=O)NCCS(=O)(=O)NCc2cccs2)cc1	-0.5	0.2	1.4	3.7	0.1	7.2
Cc1ccc2sc(=O)[nH]c2c1	3.6	0.6	6.9	4.1	0.3	-2.5
CC1Cc2nc(SCC(=O)Nc3ccc4c(c3)OCO4)n(-c3ccc(F)cc3)c(=O)c2S1 (centres undefined)	-1.3	-0.4	21.9	-13.2	-0.2	0.8
COc1ccc(Nc2cc(C)nc3ncnn23)cc1Cl	-0.7	-1.5	67.6*	0.8	-0.1	-3.4
Cc1ccc(-n2c(SCC(=O)N3CCOCC3)nc(O)c(Cc3ccccc3)c2=O)cc1	8.9	-0.5	-0.6	19.9	0.0	152.7
Cc1ccc(Oc2nn[nH]n2)cc1	-4.1	-0.7	4.1	-12.9	-0.1	21.8
COc1cc(C(=O)ON=C2C(C)=CC(=O)C=C2C)cc(OC)c1OC	99.0*	-6.0	4.0	-9.2	-0.1	-12.6
CC(C(Sc1ccccc1N)c1ccccc1)[N+](=O)[O-] (centres undefined)	?	0.6	10.7	21.8	-0.1	746.6*
C(=N\Nc1nc2ccccc2[nH]1)/c1ccccc1	/	-2.0	29.7	-3.0	-0.1	14.0
C=C(C)c1cccc(C(C)(C)NC(=O)Nc2ncccn2)c1	-5.4	0.2	-1.5	16.5	-0.2	5.2
COc1cccc(/C=N/n2c(C3CCCCC3)n[nH]c2=S)c1OC	-4.6	0.3	5.1	4.0	0.1	25.7
Cc1ccc2c(c1)N(CC(=O)NCC1CCCO1)C(=O)C(C(C)C)O2 (centres undefined)	2.0	0.9	0.2	-3.5	-0.1	6.7
Cn1ccnc1C1CCCCN1Cc1nc(-c2ccc(Cl)cc2)no1 (centres undefined)	-10.9	-1.1	6.4	7.8	0.0	90.8
O=C(CN1CCN(S(=O)(=O)c2ccc(Cl)cc2)CC1)c1ccc(O)c(O)c1	98.8*	-0.1	0.4	6.3	0.2	174.0
O=C(Cc1cccc2ccccc12)N1CCCc2ccccc21	-24.0	-0.3	13.6	-0.5	-0.1	-2.1
Cc1ccc(S(=O)(=O)CCC(=O)OC(C)c2nnc(-c3cccs3)o2)cc1 (centres undefined)	/	-0.4	-0.5	10.2	-0.1	118.4
Cn1nnnc1SCC(=O)NCc1ccc2c(c1)OCO2	-11.2	-0.3	1.0	-18.0	-0.1	-3.6
Oc1ccc(-c2cn3ccccc3n2)cc1	99.0*	-4.9	6.7	-0.7	-0.2	-12.1
CCCCn1nnnc1NCc1ccc(N(CC)CC)cc1	99.0*	0.5	11.5	-1.0	0.0	-12.8
Cn1nnnc1SC(C(=O)Nc1cccc(C(F)(F)F)c1)c1ccccc1 (centres undefined)	/	0.8	15.3	0.0	-0.4	3.1
COc1ccc(COC(=O)Nc2cn(C)nc2C(F)(F)F)cc1	-0.4	0.1	-1.5	23.3	-0.1	5.1
SMILES	ALR H2O2 inh	A1 inh	AHR activator	VLA-4 inh	Efflux pump inh	Mot1-301 SUMO
O=C(NCCOc1ccc(Cl)cc1)C1CC(=O)N(c2ccc3c(c2)OCCO3)C1 (centres undefined)	/	-0.6	1.6	-23.0	0.1	-6.2
Cc1ccccc1NS(=O)(=O)c1ccc(OCC(=O)NCc2cccnc2)cc1	/	-0.3	2.9	0.0	-0.5	385.1*
O=[N+]([O-])c1ccc(CSC2=NCCS2)cc1	98.7*	0.0	1.9	2.5	0.2	3.2
Cc1ccc(/C=N/NC(=O)C(C)Oc2ccccc2[N+](=O)[O-])s1 (centres undefined)	-1.0	0.0	8.1	4.0	-0.2	2.5
COc1ccc(CCN2C(=O)CS/C2=N\NC(=O)c2cccs2)cc1OC	5.1	0.1	69.1*	-6.3	-0.1	17.6
COc1ccc(-c2cc(=O)oc3c(C)c(OC(=O)c4cccs4)ccc23)cc1	-3.3	17.2*	-3.0	-7.1	0.0	54.5
O=C(O)c1ccccc1CSc1nc2ccccc2o1	35.6	-10.9	17.7	4.0	-0.1	320.2*
O=C(Nc1ccccn1)c1cc(-c2ccc(Cl)s2)nc2ccccc12	0.5	1.4	15.2	-4.3	0.1	13.7
Cc1cc(=O)[nH]c(SCC(=O)Nc2ccc(Br)cc2)c1C#N	98.9*	-0.5	17.3	12.1	-0.1	-6.0
COc1ccc(C2NC(=O)C(C#N)=C(S)N2c2ccccc2)cc1OC (centres undefined)	93.7*	-0.2	1.1	-2.4	-0.3	-5.2
O=C(NCCCN1CCCC1)c1ccc2c(Cl)c3c(nc2c1)CCCC3	94.2*	-0.1	2.4	4.0	0.0	-0.7
COc1ccc(-c2cccc(NC(=O)c3ccc4c(c3)OCO4)c2)nn1	-10.4	0.6	65.5*	5.0	0.0	-8.3
COc1ccc(Cc2nnc(NC(=O)c3ccc(OC)c(OC)c3)s2)cc1	-7.5	0.4	33.0	9.2	0.2	-3.4
COc1ccc(S(=O)(=O)N2CCN(CC(=O)c3ccc(O)c(O)c3)CC2)cc1	98.9*	0.6	2.1	0.1	0.1	16.1
COc1cccc(C(=O)N2CCC(C(=O)NCc3ccc(C)cc3)CC2)c1	-4.6	-0.2	4.6	-0.3	0.1	-6.6
N#C/C(=C/c1ccc(F)cc1)S(=O)(=O)c1ccccc1	-18.6	0.1	2.1	6.2	0.2	-9.3
CCn1cc(C(=O)NCc2ccccc2F)c(=O)c2ccc(C)nc21	0.3	-0.3	1.1	39.8	-0.1	12.6
Oc1cc(O)c2c(c1)O[C@H](c1ccc(O)c(O)c1)[C@H](O)C2	98.7*	0.2	-1.1	14.4	0.0	21.1
COC(=O)Nc1nnc(/C=C/c2ccc(OC)cc2)s1	/	0.5	55.0*	/	-0.1	-15.0
COc1ccc(S(=O)(=O)N2CCOC2CNC(=O)C(=O)NCCc2ccc(OC)c(OC)c2)cc1 (centres undefined)	-2.8	-0.4	2.2	10.4	-0.1	-2.8
O=C(c1cc(F)ccc1F)C1CCCN(C(=O)CSc2ccccn2)C1 (centres undefined)	4.2	-0.2	5.4	1.1	-0.1	-4.2
CCOc1ccc(CN(C(=O)c2ccccn2)c2ccc(OC)c(Cl)c2)cc1	-20.1	0.5	0.8	-7.3	0.0	120.1
Cc1cc(Br)cc(C)c1OCCCCN(C)C	93.2*	0.6	-0.1	-28.0	0.2	-3.2
COC(=O)Oc1ccc(/C=C/C(=O)OC(C)C)cc1OC(=O)OC	95.1*	-1.0	-3.6	13.7	0.1	65.5
c1ccc(CNc2ccc(N3CCOCC3)cc2)cc1	99.0*	-5.0	4.4	4.3	0.0	1.5
O=C(/C=C/c1ccccc1Cl)c1cccnc1	15.2	-0.6	3.8	2.5	0.2	274.7*
COc1ccc(OC)c(NC(=O)CSc2nnc(-c3cnccn3)n2C)c1	-3.7	-0.7	0.8	5.4	-0.1	8.1
